Columns and labels:
[1] = biological target: Ribosomal protein S6 kinase alpha-6 (Homo sapiens) (UniProt Q9UK32); settings: at 1 µM;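 further: each value is a mean inhibition of RSK4 from a GSK PKIS panel screen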
[2] = biological target: T1, Serine/threonine-protein kinase Sgk1 (Homo sapiens) (UniProt O00141); settings: at 0.1 µM
T1 sequence (whole entry): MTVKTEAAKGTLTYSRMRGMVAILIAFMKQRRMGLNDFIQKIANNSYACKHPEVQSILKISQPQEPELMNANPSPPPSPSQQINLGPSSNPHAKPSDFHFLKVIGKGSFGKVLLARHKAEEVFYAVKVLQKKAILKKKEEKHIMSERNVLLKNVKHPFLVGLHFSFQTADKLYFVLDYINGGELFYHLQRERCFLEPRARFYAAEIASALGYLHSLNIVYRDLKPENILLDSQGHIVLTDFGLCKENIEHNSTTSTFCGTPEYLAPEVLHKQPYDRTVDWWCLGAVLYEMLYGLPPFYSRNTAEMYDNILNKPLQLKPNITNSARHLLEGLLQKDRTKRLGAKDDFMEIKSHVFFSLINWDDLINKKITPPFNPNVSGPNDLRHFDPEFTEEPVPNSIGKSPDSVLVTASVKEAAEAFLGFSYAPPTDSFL

[3] = biological target: T1, Serine/threonine-protein kinase Sgk1 (Homo sapiens); settings: at 1 µM
[4] = biological target: T2, Serine/threonine-protein kinase Sgk2 (Homo sapiens) (UniProt Q9HBY8); settings: at 0.1 µM
T2 sequence (whole entry): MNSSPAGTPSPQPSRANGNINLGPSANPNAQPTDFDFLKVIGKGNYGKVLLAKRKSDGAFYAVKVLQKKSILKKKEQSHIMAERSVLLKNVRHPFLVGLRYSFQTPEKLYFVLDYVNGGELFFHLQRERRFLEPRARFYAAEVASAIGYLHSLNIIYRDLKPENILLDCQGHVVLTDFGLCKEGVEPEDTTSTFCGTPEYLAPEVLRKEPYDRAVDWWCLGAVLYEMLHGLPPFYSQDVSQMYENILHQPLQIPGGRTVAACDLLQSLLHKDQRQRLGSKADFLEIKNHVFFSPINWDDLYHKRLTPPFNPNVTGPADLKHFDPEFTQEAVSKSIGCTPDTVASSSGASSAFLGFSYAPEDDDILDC

[5] = biological target: T2, Serine/threonine-protein kinase Sgk2 (Homo sapiens); settings: at 1 µM
[6] = biological target: T3, Serine/threonine-protein kinase Sgk3 (Homo sapiens) (UniProt Q96BR1); settings: at 0.1 µM
T3 sequence (whole entry): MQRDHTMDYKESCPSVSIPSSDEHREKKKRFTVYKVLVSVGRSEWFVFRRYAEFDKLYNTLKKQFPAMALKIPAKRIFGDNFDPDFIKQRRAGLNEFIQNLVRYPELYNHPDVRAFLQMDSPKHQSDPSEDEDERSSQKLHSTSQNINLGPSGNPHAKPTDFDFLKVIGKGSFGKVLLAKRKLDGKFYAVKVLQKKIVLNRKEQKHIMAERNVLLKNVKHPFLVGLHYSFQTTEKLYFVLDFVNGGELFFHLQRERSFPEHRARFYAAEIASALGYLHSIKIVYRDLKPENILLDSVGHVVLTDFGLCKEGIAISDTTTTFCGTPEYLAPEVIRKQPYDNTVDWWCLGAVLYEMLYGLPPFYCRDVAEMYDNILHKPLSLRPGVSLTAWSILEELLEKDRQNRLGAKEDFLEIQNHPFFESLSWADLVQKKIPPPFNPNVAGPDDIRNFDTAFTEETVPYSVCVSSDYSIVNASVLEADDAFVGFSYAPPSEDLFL

[7] = biological target: T3, Serine/threonine-protein kinase Sgk3 (Homo sapiens); settings: at 1 µM
[8] = biological target: 5'-AMP-activated protein kinase catalytic subunit alpha-1 (Homo sapiens) (UniProt Q13131); settings: at 0.1 µM
Sequence of 5'-AMP-activated protein kinase catalytic subunit alpha-1 (Homo sapiens) (Q13131 whole entry, looked up): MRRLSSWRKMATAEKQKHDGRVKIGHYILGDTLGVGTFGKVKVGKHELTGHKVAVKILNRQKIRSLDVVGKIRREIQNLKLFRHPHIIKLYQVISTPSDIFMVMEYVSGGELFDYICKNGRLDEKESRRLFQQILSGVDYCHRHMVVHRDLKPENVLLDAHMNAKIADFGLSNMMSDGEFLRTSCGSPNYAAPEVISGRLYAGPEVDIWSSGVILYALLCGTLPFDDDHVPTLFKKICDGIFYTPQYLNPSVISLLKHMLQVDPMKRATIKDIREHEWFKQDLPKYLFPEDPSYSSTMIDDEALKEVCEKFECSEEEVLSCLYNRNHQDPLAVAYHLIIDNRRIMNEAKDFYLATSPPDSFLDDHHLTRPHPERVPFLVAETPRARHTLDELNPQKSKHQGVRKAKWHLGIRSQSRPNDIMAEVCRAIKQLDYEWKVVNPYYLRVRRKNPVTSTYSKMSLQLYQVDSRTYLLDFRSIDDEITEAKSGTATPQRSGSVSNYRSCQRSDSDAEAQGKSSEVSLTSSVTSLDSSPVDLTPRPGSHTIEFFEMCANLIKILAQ

[9] = biological target: 5'-AMP-activated protein kinase catalytic subunit alpha-1 (Homo sapiens) (UniProt Q13131); settings: at 1 µM
[10] = biological target: 5'-AMP-activated protein kinase catalytic subunit alpha-2 (Homo sapiens) (UniProt P54646); settings: at 0.1 µM
Sequence of 5'-AMP-activated protein kinase catalytic subunit alpha-2 (Homo sapiens) (P54646 whole entry, looked up): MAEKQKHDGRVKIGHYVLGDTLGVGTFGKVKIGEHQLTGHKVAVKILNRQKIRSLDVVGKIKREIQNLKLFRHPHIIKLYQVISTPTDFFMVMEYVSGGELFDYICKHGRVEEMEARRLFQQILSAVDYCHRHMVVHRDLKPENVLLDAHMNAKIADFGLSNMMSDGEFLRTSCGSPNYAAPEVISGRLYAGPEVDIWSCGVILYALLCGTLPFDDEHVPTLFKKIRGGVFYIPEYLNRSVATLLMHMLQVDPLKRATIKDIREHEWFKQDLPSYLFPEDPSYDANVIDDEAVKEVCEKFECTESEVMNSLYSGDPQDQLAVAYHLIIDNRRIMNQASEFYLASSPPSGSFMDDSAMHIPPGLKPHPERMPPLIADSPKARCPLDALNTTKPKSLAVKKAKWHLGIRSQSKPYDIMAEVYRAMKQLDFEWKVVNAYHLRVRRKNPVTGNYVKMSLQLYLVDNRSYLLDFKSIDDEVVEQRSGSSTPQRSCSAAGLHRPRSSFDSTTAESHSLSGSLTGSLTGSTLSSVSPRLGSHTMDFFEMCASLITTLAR

[11] = biological target: 5'-AMP-activated protein kinase catalytic subunit alpha-2 (Homo sapiens) (UniProt P54646); settings: at 1 µM
[12] = biological target: T4, NUAK family SNF1-like kinase 1 (Homo sapiens) (UniProt O60285); settings: at 0.1 µM
T4 sequence (whole entry): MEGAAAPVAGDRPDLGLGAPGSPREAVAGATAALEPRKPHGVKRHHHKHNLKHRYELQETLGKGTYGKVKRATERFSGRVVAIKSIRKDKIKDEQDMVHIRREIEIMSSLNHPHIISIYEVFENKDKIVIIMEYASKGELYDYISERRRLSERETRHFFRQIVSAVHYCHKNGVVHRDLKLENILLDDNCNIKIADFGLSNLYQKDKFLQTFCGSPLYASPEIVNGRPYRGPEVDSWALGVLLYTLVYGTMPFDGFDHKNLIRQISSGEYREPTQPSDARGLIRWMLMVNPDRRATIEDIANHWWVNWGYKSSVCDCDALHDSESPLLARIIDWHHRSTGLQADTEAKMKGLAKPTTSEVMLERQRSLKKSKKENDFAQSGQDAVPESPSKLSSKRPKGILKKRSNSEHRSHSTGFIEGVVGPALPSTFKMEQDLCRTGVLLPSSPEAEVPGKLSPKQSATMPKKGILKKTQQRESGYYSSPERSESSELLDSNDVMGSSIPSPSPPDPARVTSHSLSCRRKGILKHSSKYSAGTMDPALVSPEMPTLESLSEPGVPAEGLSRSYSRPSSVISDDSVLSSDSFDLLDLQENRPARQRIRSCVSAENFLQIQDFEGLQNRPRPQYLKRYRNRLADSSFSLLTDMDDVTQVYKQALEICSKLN

[13] = biological target: T4, NUAK family SNF1-like kinase 1 (Homo sapiens); settings: at 1 µM
[14] = biological target: T5, Serine/threonine-protein kinase BRSK1 (Homo sapiens) (UniProt Q8TDC3); settings: at 0.1 µM
T5 sequence (whole entry): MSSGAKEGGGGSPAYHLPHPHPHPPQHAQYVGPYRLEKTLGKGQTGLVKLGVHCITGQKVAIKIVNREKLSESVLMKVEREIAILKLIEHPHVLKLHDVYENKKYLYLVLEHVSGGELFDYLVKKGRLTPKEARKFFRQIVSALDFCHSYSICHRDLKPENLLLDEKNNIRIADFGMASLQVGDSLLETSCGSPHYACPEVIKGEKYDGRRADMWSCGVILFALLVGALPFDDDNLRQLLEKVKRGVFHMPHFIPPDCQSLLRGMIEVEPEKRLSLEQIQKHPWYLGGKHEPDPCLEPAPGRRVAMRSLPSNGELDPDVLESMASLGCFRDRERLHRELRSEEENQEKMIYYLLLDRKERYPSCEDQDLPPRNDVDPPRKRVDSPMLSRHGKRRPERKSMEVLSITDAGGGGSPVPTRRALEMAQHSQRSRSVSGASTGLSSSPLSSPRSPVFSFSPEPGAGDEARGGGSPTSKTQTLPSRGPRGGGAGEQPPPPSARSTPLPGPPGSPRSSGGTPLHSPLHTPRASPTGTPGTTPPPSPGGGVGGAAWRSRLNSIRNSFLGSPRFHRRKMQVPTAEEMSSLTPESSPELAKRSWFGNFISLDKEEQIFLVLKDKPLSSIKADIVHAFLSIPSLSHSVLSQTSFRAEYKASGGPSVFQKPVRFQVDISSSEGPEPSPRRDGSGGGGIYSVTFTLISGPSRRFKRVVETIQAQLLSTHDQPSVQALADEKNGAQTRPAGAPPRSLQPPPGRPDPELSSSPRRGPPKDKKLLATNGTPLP

[15] = biological target: T5, Serine/threonine-protein kinase BRSK1 (Homo sapiens); settings: at 1 µM
[16] = biological target: T6, Serine/threonine-protein kinase BRSK2 (Homo sapiens) (UniProt Q8IWQ3); settings: at 0.1 µM
T6 sequence (whole entry): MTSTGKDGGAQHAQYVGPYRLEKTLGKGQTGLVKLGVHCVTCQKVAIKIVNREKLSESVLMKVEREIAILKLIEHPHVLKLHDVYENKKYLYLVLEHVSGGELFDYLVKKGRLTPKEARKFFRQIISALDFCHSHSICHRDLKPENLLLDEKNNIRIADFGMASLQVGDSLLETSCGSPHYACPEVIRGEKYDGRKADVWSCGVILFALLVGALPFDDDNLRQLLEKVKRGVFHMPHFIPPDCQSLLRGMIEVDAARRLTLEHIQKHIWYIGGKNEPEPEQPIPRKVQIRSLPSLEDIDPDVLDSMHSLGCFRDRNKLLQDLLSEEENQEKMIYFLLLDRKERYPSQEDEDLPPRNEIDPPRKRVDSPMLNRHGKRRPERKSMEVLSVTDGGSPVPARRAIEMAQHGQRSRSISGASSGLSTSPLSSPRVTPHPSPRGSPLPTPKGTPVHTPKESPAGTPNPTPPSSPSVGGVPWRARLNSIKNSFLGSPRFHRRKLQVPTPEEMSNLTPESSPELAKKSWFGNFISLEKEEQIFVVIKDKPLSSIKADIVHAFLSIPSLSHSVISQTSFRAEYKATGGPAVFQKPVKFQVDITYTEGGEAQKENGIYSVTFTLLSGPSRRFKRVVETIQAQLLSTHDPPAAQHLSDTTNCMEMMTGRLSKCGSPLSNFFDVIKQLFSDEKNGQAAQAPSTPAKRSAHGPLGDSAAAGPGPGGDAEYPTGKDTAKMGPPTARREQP

[17] = biological target: T6, Serine/threonine-protein kinase BRSK2 (Homo sapiens); settings: at 1 µM
[18] = biological target: Calcium/calmodulin-dependent protein kinase type 1D (Homo sapiens) (UniProt Q8IU85); settings: at 0.1 µM
Sequence of Calcium/calmodulin-dependent protein kinase type 1D (Homo sapiens) (Q8IU85 whole entry, looked up): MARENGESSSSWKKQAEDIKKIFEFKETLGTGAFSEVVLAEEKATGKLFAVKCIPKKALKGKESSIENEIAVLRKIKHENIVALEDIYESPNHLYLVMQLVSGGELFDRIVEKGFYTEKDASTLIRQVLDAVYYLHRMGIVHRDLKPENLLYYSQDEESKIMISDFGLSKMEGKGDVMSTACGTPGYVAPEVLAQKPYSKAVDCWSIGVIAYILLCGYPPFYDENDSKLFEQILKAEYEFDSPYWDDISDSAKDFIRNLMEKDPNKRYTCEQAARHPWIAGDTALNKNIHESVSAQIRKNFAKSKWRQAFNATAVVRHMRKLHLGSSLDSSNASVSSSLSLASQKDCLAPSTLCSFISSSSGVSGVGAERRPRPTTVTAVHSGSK

[19] = biological target: Calcium/calmodulin-dependent protein kinase type 1D (Homo sapiens) (UniProt Q8IU85); settings: at 1 µM
[20] = biological target: Calcium/calmodulin-dependent protein kinase type II subunit alpha (Homo sapiens) (UniProt Q9UQM7); settings: at 0.1 µM;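 further: reported values are averages (mean inhibition of CAMK2A)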
Sequence of Calcium/calmodulin-dependent protein kinase type II subunit alpha (Homo sapiens) (Q9UQM7 whole entry): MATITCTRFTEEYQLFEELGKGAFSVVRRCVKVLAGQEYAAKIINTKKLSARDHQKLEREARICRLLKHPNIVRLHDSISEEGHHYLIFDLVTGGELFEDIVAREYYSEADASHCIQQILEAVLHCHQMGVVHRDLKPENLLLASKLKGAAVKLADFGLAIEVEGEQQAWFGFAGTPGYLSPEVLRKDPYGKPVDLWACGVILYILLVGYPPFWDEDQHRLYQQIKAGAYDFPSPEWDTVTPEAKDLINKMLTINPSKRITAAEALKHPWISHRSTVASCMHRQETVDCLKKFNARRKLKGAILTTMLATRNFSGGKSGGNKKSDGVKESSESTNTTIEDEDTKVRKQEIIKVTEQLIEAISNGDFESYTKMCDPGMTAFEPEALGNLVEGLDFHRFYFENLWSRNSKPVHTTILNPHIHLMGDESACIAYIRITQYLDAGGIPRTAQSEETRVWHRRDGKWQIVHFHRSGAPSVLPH

Sequence of Ribosomal protein S6 kinase alpha-6 (Homo sapiens) (Q9UK32 whole entry): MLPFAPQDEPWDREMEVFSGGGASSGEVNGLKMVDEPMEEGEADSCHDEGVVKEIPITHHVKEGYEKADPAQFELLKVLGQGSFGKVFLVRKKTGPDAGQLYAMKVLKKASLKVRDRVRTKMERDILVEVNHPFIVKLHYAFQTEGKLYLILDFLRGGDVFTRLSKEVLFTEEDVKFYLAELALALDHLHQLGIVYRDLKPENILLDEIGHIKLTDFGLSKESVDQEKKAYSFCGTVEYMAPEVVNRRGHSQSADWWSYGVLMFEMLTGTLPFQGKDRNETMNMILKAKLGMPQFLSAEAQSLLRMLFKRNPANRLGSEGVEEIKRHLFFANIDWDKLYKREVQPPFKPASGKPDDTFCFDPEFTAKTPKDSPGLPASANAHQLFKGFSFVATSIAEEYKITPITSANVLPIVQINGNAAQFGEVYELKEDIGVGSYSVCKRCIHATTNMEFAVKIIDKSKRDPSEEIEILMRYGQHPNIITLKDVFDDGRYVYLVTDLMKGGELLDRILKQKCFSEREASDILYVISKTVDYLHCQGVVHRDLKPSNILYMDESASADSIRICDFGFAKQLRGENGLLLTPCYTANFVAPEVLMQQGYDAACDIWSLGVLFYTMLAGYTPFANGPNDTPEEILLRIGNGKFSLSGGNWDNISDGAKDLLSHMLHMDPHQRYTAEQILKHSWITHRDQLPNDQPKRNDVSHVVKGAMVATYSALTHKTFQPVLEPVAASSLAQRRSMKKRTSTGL

Row | SMILES | inhibition [1] [%] | inhibition [2] [%] | inhibition [3] [%] | inhibition [4] [%] | inhibition [5] [%] | inhibition [6] [%] | inhibition [7] [%] | inhibition [8] [%] | inhibition [9] [%] | inhibition [10] [%] | inhibition [11] [%] | inhibition [12] [%] | inhibition [13] [%] | inhibition [14] [%] | inhibition [15] [%] | inhibition [16] [%] | inhibition [17] [%] | inhibition [18] [%] | inhibition [19] [%] | inhibition [20] [%]
1 | N#Cc1ccc(Oc2nccc(-c3c(-c4ccc(F)cc4)ncn3C3CCNCC3)n2)cc1 | 0.97 | 2.45 | 2.02 | 7.44 | 3.86 | 2.02 | 3.62 | 2.27 | 3.89 | 3.09 | 3.23 | -1.37 | 0.67 | -2.05 | 0.23 | 0.71 | 2.75 | 0.44 | 0.96 | 2.95
2 | NC(=O)Cc1ccccc1Oc1nccc(-c2c(-c3ccc(F)cc3)ncn2C2CCNCC2)n1 | 2.01 | -0.43 | 0.48 | 1.13 | 0.76 | 0.96 | 0.86 | 2.61 | 1.44 | 1.24 | 2.59 | 0.84 | 2.97 | 4.71 | 6.12 | 4.74 | 5.25 | 0.63 | 1.65 | 2.81
3 | COc1cc(Nc2ncc3c(C)nc(-c4cccc(C(F)(F)F)c4)n3n2)cc(OC)c1OC | 29.1 | 3.85 | 8.66 | -1.55 | 6.37 | 5.08 | 8.49 | 6.54 | 39.2 | 5.38 | 25 | 35.4 | 65.3 | 4.57 | 7.57 | 5.62 | 9.19 | -1.94 | -0.82 | 2.25
4 | O=C(Nc1n[nH]c2nc(-c3ccco3)ccc12)C1CC1 | 0.71 | 2.03 | 0.33 | 0.71 | 0.28 | -0.55 | 1.28 | -0.2 | 1.85 | 1.32 | 3.94 | 0.19 | 2.78 | 0.98 | 3.49 | 0.55 | 4.63 | 0.8 | 2.1 | 1.71
5 | Cc1ccc(C(=O)NC2CCC2)cc1-c1ccc(C(=O)NCC2CC2)cc1 | 1.08 | 2.17 | 2.8 | 0.49 | -2.52 | 0.54 | 1.57 | 1.41 | 1.46 | 1.35 | 0.57 | 0.27 | 5.25 | 1.77 | 3.1 | 1.53 | 4.25 | 0.09 | 2.93 | 3.06
6 | NC(=O)c1ccc(Oc2nccc(-c3c(-c4ccc(F)cc4)ncn3C3CCNCC3)n2)cc1 | 3.24 | 2.88 | 3.6 | 1.93 | 4.5 | 3.5 | 2.61 | 2.33 | 3.68 | 7.31 | 3.28 | 1.39 | 2.27 | 2.39 | -0.49 | 1.13 | 1.56 | 0.06 | 2.62 | 3.03
7 | O=C1Nc2ccccc2/C1=C/Nc1ccc(-n2cncn2)cc1 | 11.4 | 5.81 | 29.2 | 3.56 | 10.9 | 4.57 | 8.06 | 5.93 | 19.3 | 3.9 | 15.5 | 8.76 | 38.7 | 2.17 | 17.2 | 4.08 | 26.3 | 0.18 | 0.98 | 3.66
8 | C/C(Nc1ccc(S(N)(=O)=O)cc1)=C1/C(=O)Nc2ccccc21 | 20.7 | 5.32 | 18.4 | 1.82 | 2.83 | 0.76 | 2.1 | 1.16 | 9.79 | 3.01 | 4.96 | 6.3 | 34 | 1.67 | 18.9 | 4.55 | 31.1 | -0.31 | -0.55 | -4.87
